# From PubChem BioAssay
# LASV entry inh = Lassa virus entry inhibition; Lassa virus pseudotyped entry inhibition, cell-based qHTS; Potency, µM (series often up to 49.2 µM), usual class: inhibitors; actives 4.1% (n = 18,000)
# MARV entry inh = Marburg virus entry inhibition | Potency, µM (highest dose often 49.2 µM), actives largely listed as inhibitors | Marburg virus pseudotype entry/binding inhibition, cell-based | actives 6.5% (n = 18,000)
# Numbers stand for hits; – = inactive; ? = inconclusive; · = not tested or not shown; ! = not confirmed by another sample; [ ] = remark or other dose. Shown are actives, neighbours in structure and some others; about 8% of the full set was active somewhere. Calls follow the shape of the full dose curve; tested in HEK293 cells.
SMILES,LASV entry inh,MARV entry inh
COCc1c(C(C)C)nc(C(C)C)c(/C=C/[C@@H](O)C[C@@H](O)CC(=O)O)c1-c1ccc(F)cc1,–,–
CC(C)NCC(O)COc1cccc2ccccc12 (configuration not stated),?,20µM
Fc1ccc([C@@H]2CCNC[C@H]2COc2ccc3c(c2)OCO3)cc1,?,5.6µM
C[C@]12CCC3C(CC[C@H]4C[C@@H](O)CC[C@]34C)[C@@H]1CCC2=O (some centres not stated),–,–
C=CCN1CC[C@]23CCCC[C@H]2[C@H]1Cc1ccc(O)cc13,?,28.2µM
CN(C)CCc1c[nH]c2ccc(O)cc12,–,–
Cc1cccc(Nc2ncc(-c3ccccc3)o2)c1,·,–
Nc1ccn([C@@H]2O[C@H](CO)[C@@H](O)C2O)c(=O)n1 (some centres not stated),7.1µM,5µM
C[C@@H]1O[C@@H](O[C@H]2C[C@@H](O)[C@]3(CO)[C@H]4[C@H](O)C[C@]5(C)[C@@H](C6=CC(=O)OC6)CC[C@]5(O)[C@@H]4CC[C@]3(O)C2)[C@H](O)[C@H](O)[C@H]1O,0.032µM,?
CC(=O)OC1C[C@@]2(C)C(c3ccoc3)OC(=O)C3O[C@@]32[C@]2(C)C(OC(C)=O)CC3C(C)(C)C(OC(C)=O)CC(OC(C)=O)[C@@]3(C)C12 (some centres not stated),–,–
CC(CN)CC(=O)O (configuration not stated),–,–
COc1ccccc1CCC(=O)N1CCOc2c(cc(-c3cnc4ccccc4c3)cc2OC)C1,–,–
Cc1cc(C)n(-c2ccc(C(=O)NCC3Cc4cc(-c5cnccn5)ccc4O3)cc2)n1 (configuration not stated),–,–
COc1c2c(c(C(=O)/C=C/C(C)=C/c3ccccc3)c3c1OCO3)CCN(C)C2,–,16µM
Cc1cc(C(C)(C)CC(C)(C)C)ccc1OCCOCC[N+](C)(C)Cc1ccccc1,?,11.2µM
OCC(O)COc1cccc2ccccc12 (configuration not stated),–,–
CNCC[C@@H](Oc1ccccc1C)c1ccccc1,–,28µM!
C=C1Cc2c(Cl)cc3[nH]c4c5c3c2[C@@]2(O)[C@@H]1C[C@@H]2C(C)(C)O[C@H]5[C@@H]1CC[C@@]2(O)[C@@]35O[C@@H]3[C@@H](O)[C@@H](C(=O)O)O[C@H]5CC[C@]2(C)[C@@]41C,28µM,?
COc1ccc(CN2CCCC(c3nc(-c4ccncc4)ncc3-c3ccccc3)C2)c(OC)c1OC (configuration not stated),–,?
CN(C)C(=O)Nc1ccc(-n2nc(C(C)(C)C)oc2=O)c(Cl)c1,–,–
N#C/C(=C\c1ccc(O)c(O)c1)C(N)=S,–,?
COc1c2c(c(CC=C(C)C)c3oc(=O)c(-c4ccc(O)cc4)c(O)c13)OC(C)(C)C=C2,–,–
CC1(C)CC(=O)C([C@H]2C3=C(CC(C)(C)CC3=O)Oc3ccccc32)C(=O)C1,–,–
NC(=O)c1ncn(C2OC(CO)C(O)C2O)c1N (configuration not stated),–,–
CC1CCC2C(C)C(=O)OC3O[C@]4(C)CCC1[C@@]32OO4 (some centres not stated),–,–
SMILES,LASV entry inh,MARV entry inh
CC1(C)CC[C@]2(C(=O)O)CC[C@]3(C)C(=CCC4[C@@]5(C)CC[C@H](O)C(C)(C)C5[C@H](O)C[C@]43C)C2C1 (some centres not stated),32µM,–
C[C@@H]1CN(Cc2ccc3c(c2)CN(Cc2cccc(O)c2)CCO3)C[C@H](C)O1,–,–
COc1cc([C@@H]2c3cc4c(cc3[C@@H](OC3OC5COC(C)OC5C(O)C3O)[C@H]3COC(=O)[C@H]23)OCO4)cc(OC)c1O (some centres not stated),7.9µM,?
C[N+]1([O-])[C@@H]2CC(OC(=O)[C@H](CO)c3ccccc3)C[C@H]1[C@@H]1O[C@@H]12 (some centres not stated),–,–
COc1cc([C@@H]2c3cc4c(cc3C(OC3OC5COC(C)OC5C(O)C3O)C3COC(=O)[C@@H]32)OCO4)cc(OC)c1O (some centres not stated),7.9µM,25µM
FC(F)(F)c1ccccc1-c1cncnc1Nc1ccccc1,–,–
COC(=O)c1csc(C(=O)c2c[nH]c3ccccc23)n1,–,–
CCCCCCCCN=C(N)c1ccc(C(=O)OCC2CCCCC2)cc1,13µM,2.8µM
CC1=CC[C@@H](COc2ccccc2)O[C@@]2(C1)C(=O)N(Cc1ccccc1C(F)(F)F)c1cccc(Br)c12,–[8.59 µM],–[8.59 µM]
O=C(NC1CCCCC1)OCCN1CCN(Cc2ccccc2)CCC1=O,–,–
CS(=O)(=O)Nc1ccc(-c2ccc3c(NC(=O)C4CC4)n[nH]c3c2)cc1,–,–
C=C1CC/C=C(\C)CC[C@@H]2[C@@H]1CC2(C)C,–,–
CN(C)CCOC(c1ccc(Cl)cc1)c1ccccn1 (configuration not stated),–,?
Nc1ncn([C@@H]2O[C@H](CO)[C@@H](O)[C@H]2O)c(=O)n1,6.31µM,?
CNc1ncnc2c1ncn2[C@@H]1O[C@H](CO)[C@@H](O)[C@H]1O,–,–
C=C[C@@](C)(O)CC[C@@H]1[C@@]2(C)CCCC(C)(C)[C@@H]2CC[C@@]1(C)O,–,–
COc1cc(OC)c2ccc(=O)oc2c1C(CCN1CCOCC1)c1ccc2c(c1)OCO2 (configuration not stated),–,?
CCCC[C@@H](C)/C=C(C)/C=C(\C)C(=O)NC1=C[C@@](O)(/C=C/C=C/C=C/C(=O)NC2=C(O)CCC2=O)[C@@H]2O[C@@H]2C1=O,16µM,5.6µM
